Test [1] is described as follows: A CellTox Green Cytotoxicity Assay to monitor cytotoxicity in HEK293 cells - 8 hour (AID 1224884). Further: nearly all actives have a fitted effect of over 35% in size. Put shortly: (§1)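 Seeding of HEK293 cells together with cytotoxicity dye preceded a 5 h incubation at 37 C/5% CO2. Test compounds in DMSO were then added and fluorescence monitored across 40 h.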
Test [2] is described as follows: qHTS RealTime-Glo MT Cell Viability Assay in HepG2 cells - 16 hour (AID 1224885). Further: nearly all actives have a fitted effect of over 50% in size. Further: potency means the concentration at half of the fitted maximal effect. An outline of the steps:
(§2)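 HepG2 suspension premixed with RealTime-Glo reagents is plated at 600 cells per well and left 5 h at 37 C/5% CO2. Compounds in DMSO then go in, and bioluminescence reflecting viable cell number is recorded over 40 h.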

The nature of test [3]: A CellTox Green Cytotoxicity Assay to monitor cytotoxicity in HEK293 cells - 16 hour (AID 1224888). Further: nearly all actives have a fitted effect of over 35% in size. An outline of the steps:
as §1

A short description of test [4]: qHTS RealTime-Glo MT Cell Viability Assay in HepG2 cells - 0 hour (AID 1224889). Further: nearly all actives have a fitted effect of over 50% in size. An outline of the steps: as §2
(In general: Quantitative high-throughput screening tests each substance at several concentrations.)

Test [5] is described as follows: A CellTox Green Cytotoxicity Assay to monitor cytotoxicity in HepG2 cells - 8 hour (AID 1224890). Further: nearly all actives have a fitted effect of over 45% in size. Further: potency means the concentration at half of the fitted maximal effect. An outline of the steps: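 Nonlytic assay: viable cells exclude the dye, so fluorescence scales with cell death. HepG2 at 600 cells/well, compounds added after 5 h, signal read across 40 h.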
Test [6] is described as follows: qHTS assay to identify small molecule antagonists of the estrogen receptor alpha (ER-alpha) signaling pathway using the BG1 cell line in the presence of 0.1 nM 17-beta-estradiol - cell viability counter screen (AID 1259241). Further: nearly all actives have a fitted effect of over 40% in size. Further: potency means the concentration at half of the fitted maximal effect. An outline of the steps: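 Live-cell protease activity (CellTiter-Fluor fluorescence, 30 min) was read in the same wells after VM7Luc4E2 cells had been exposed to compounds with 0.1 nM 17beta-estradiol for 22 hr at 37C.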

Test [7] can be described thus: qHTS assay to identify small molecule antagonists of the androgen receptor (AR) signaling pathway using the MDA cell line in the presence of 0.5 nM R1881 - cell viability counter screen (AID 1259242). Further: nearly all actives have a fitted effect of over 45% in size. Further: potency means the concentration at half of the fitted maximal effect. Put shortly: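 R1881 at 0.5 nM final stimulated MDA-kb2 cells during 16 hr compound treatment at 37C. Cytotoxicity read: CellTiter-Fluor fluorescence after 30 min.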

Test [8] addresses Androgen receptor (Homo sapiens) (UniProt P10275). Nature of the test: qHTS assay to identify small molecule antagonists of the androgen receptor (AR) signaling pathway using the MDA cell line in the presence of 0.5 nM R1881 (AID 1259243). Further: nearly all actives have a fitted effect of over 50% in size. An outline of the steps: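 We exposed MDA-kb2 cells to compounds under 0.5 nM R1881 stimulation for 16 hr at 37C and quantified MMTV-driven luciferase by luminescence.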

Test [9] is described as follows: qHTS assay to identify small molecule HDAC inhibitors (AID 1259364).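 Further: wild-type HCT-116 cells with endogenous class I/II HDAC activity; top concentration of the series differs between compounds; nearly all actives have a fitted effect of over 45% in size.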 Put shortly: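 Relative class I and II HDAC activity is taken from the luminogenic signal in HCT-116 cells, with compound exposure 2 hr and reagent development 30 min at room temperature.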
Test [10] can be described thus: qHTS assay to identify small molecule HDAC inhibitors - cell viability counter screen (AID 1259365). Further: series mostly up to about 92 µM; nearly all actives have a fitted effect of over 50% in size. An outline of the steps:
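HCT-116 (wild type), 1,500 cells/well, overnight 37C/5% CO2; compound in DMSO 2hr; CellTiter-Glo 30min RT; luminescence read.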

Test [11] is described as follows: qHTS assay to identify small molecule agonists of the sonic hedgehog signaling (Shh) pathway - cell viability counter screen (AID 1259366). Further: nearly all actives have a fitted effect of over 50% in size. Further: potency means the concentration at half of the fitted maximal effect. An outline of the steps: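 CellTiter-Fluor fluorescence read-out, 1 hr at 37C, added after 23hr compound exposure. Cells: 3T3 Gli1-Luc, an NIH/3T3 clone with stably integrated Gli1-Luc reporter, plated 4hr before compound.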

A short description of test [12]: qHTS assay to identify small molecule antagonists of the sonic hedgehog signaling (Shh) pathway - cell viability counter screen (AID 1259367). Further: nearly all actives have a fitted effect of over 55% in size. Further: potency means the concentration at half of the fitted maximal effect. An outline of the steps:
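NIH/3T3-derived Gli1-Luc reporter cells (2,000 per well) rested 4 hr at 37 C, then received DMSO compounds plus conditioned medium. After 23 hr of treatment, CellTiter-Fluor was added for 1 hr at 37C and fluorescence read.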

A short description of test [13]: qHTS assay to identify small molecule agonists of the sonic hedgehog signaling (Shh) pathway (AID 1259368; calls by dose curve;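 further: NIH/3T3-derived 3T3Gli1-Luc cells carrying a stable Gli1-driven firefly luciferase reporter; series mostly up to about 92 µM; nearly all actives have a fitted effect of over 15% in size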). Put shortly:
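Mouse fibroblast (NIH/3T3) reporter cells with stably integrated Gli1-Luc were treated 24 hr with compound; firefly luciferase luminescence served as the read-out.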

Test [14] concerns the target Estrogen receptor beta (Homo sapiens) (UniProt Q92731). The test can be described thus: qHTS assay to identify small molecule agonists of the estrogen receptor beta (ER-beta) signaling pathway (AID 1259377; active means well fitted activation curve with a large enough effect in the signal ratio in the repeat runs, not every such curve was filed as active; the % refers to the signal ratio). An outline of the steps:
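Beta-lactamase reporter readout: fluorescence of LiveBLAzer B/G FRET substrate after 2 h at room temperature, following 16 h compound treatment of ER-beta-UAS-bla HEK293T cells at 37C in 2% charcoal-stripped FBS medium.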

For test [15] the target is unchanged. Nature of the test: qHTS assay to identify small molecule antagonists of the estrogen receptor beta (ER-beta) signaling pathway (AID 1259378; active means well fitted inhibition curve with a large enough effect in the signal ratio in the repeat runs, not every such curve was filed as active; the % refers to the signal ratio). An outline of the steps: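 ER-beta-UAS-bla HEK293T (GripTite) cells in 2% charcoal-stripped FBS medium were preincubated 6 hr at 37C, dosed with compound, then stimulated with 1 nM E2 (final) for 16 hr; beta-lactamase reporter read by B/G FRET fluorescence after 2 hr substrate loading.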

Test [16] can be described thus: qHTS RealTime-Glo MT Cell Viability Assay in HEK293 cells - 24 hour (AID 1224886). Further: nearly all actives have a fitted effect of over 50% in size. Further: potency means the concentration at half of the fitted maximal effect. An outline of the steps:
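Reads taken at 0, 8, 16, 24, 32 and 40 h from the same wells. HEK293 cells (600/well) carried RealTime-Glo reagents from seeding, with compound added after a 5 h settle at 37 C.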

The nature of test [17]: qHTS RealTime-Glo MT Cell Viability Assay in HEK293 cells - 8 hour (AID 1224887). Further: nearly all actives have a fitted effect of over 50% in size. Further: potency means the concentration at half of the fitted maximal effect. An outline of the steps:
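Tox21 screen in HEK293 using RealTime-Glo MT chemistry, with cells and reagent co-dispensed. Luminescence proportional to viable cell number was captured at intervals during 40 h compound exposure at 37 C.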

A short description of test [18]: qHTS assay to identify small molecule antagonists of the sonic hedgehog signaling (Shh) pathway (AID 1259369; calls by dose curve; further: nearly all actives have a fitted effect of over 45% in size; further: potency means the concentration at half of the fitted maximal effect). An outline of the steps:
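Conditioned medium drives Shh signalling in 3T3Gli1-Luc cells; compounds in DMSO co-applied, 24hr at 37 C, then luciferase luminescence.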

The target of test [19] is Estrogen receptor (Homo sapiens) (UniProt P03372). Nature of the test: qHTS assay to identify small molecule antagonists of the estrogen receptor alpha (ER-alpha) signaling pathway using the BG1 cell line in the presence of 0.1 nM 17-beta-estradiol (AID 1259244). Further: nearly all actives have a fitted effect of over 50% in size. Put shortly:
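VM7Luc4E2; 4xERE-luciferase; 0.1 nM E2 final; 22 h co-incubation, 37C; ONE-Glo luminescence after 30 min at room temperature.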

A short description of test [20]: qHTS assay to identify small molecule phospholipidosis (PLD) inducers (AID 1259344; active means well fitted curve in the direction sought with a large enough effect; an effect the other way counts as inactive or inconclusive). Put shortly:
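HepG2 cells on collagen I, attached 4 h at 37 C, were co-treated with compound and LipidTOX Red dye for 24 h at 37 C, then fixed with paraformaldehyde plus Hoechst 33342 and imaged by high-content microscopy for phospholipid accumulation.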

A number with no mark means an inactive call. Records with an inconclusive call do not appear. The source made the active and inactive calls. Unless noted, the call rests on the fitted dose curve; in most records, active means well fitted curve in the direction sought with a large enough effect in the repeat runs; inconclusive means weak or mixed curves; inactive means no such curve, though single readings can be large; an effect the other way counts as inactive or inconclusive.

Sequence of Estrogen receptor (Homo sapiens) (P03372 whole entry, looked up): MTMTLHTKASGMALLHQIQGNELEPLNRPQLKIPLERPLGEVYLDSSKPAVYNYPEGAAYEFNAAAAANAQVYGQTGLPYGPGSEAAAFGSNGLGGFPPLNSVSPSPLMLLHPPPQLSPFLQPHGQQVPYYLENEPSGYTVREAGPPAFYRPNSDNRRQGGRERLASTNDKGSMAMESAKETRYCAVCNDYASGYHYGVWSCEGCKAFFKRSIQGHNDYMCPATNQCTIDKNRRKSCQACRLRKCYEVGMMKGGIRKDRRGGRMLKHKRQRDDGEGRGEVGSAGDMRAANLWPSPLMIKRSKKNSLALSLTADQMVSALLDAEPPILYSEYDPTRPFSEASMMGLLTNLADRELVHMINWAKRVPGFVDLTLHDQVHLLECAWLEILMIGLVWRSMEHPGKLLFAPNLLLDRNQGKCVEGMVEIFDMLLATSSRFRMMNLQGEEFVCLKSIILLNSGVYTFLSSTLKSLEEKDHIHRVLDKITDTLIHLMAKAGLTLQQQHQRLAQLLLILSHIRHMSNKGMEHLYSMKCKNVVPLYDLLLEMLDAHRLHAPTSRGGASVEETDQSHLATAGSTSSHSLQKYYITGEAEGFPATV
Sequence of Estrogen receptor beta (Homo sapiens) (Q92731 whole entry, looked up): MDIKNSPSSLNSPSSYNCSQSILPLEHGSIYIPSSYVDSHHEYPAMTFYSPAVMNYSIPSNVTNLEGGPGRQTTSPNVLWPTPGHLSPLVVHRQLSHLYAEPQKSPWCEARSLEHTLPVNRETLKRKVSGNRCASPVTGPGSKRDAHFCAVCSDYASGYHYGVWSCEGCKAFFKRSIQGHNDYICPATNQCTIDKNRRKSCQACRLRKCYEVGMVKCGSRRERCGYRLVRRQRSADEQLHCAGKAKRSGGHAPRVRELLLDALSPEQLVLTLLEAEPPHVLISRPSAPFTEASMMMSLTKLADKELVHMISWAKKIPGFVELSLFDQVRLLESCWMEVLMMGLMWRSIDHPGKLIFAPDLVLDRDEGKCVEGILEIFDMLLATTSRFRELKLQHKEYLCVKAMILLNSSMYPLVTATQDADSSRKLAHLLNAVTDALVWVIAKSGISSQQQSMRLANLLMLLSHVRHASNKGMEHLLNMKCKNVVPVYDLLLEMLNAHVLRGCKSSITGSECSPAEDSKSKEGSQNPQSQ
Sequence of Androgen receptor (Homo sapiens) (P10275 whole entry, looked up): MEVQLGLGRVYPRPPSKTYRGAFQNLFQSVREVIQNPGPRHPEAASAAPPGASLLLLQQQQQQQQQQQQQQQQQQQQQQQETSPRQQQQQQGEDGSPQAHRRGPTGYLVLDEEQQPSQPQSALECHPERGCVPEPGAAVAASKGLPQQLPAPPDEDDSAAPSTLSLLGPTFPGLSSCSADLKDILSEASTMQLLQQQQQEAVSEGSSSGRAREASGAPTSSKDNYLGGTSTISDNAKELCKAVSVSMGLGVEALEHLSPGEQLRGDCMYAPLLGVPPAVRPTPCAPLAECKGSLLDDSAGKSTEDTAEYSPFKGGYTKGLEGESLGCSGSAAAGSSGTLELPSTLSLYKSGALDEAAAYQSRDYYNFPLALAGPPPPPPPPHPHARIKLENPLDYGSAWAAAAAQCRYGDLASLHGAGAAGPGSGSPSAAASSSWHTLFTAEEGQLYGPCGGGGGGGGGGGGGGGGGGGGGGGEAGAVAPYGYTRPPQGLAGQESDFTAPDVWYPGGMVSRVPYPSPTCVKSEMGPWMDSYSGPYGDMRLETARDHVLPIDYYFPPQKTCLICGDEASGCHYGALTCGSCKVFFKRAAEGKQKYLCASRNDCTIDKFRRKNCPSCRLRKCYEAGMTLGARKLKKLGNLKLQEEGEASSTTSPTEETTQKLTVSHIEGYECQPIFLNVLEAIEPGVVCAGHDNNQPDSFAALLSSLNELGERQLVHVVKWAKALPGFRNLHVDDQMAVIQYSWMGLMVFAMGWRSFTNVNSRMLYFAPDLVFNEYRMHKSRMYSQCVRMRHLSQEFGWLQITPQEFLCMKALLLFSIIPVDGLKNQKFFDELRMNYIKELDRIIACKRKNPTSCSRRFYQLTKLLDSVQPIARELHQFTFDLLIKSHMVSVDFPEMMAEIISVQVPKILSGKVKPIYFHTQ

`C=COCCCC`: the Potency entry in test [1], in test [2], in test [3], in test [4], in test [5] and in test [6] was “inactive” each time. Moreover, the Potency result in [7], in [8], in test [9], in test [10], in test [11] and in test [12] was “inactive” in each case. In addition, the Potency result in test [13] and in [15] was “inactive” each time. In addition, the compound was called inactive in [14].

As for `CC1=CC[C@@H](C(C)(C)O)CC1`, the Potency entry in [1], in [2], in test [16], in [17], in [4] and in [5] was “inactive” throughout. The Potency entry in test [7], in test [8], in [9], in test [10], in test [11] and in test [12] was “inactive” throughout. Further, the Potency result in test [13] was “inactive”.

For the compound `Cc1cc(Br)ccc1NC(=O)CCl`, the Potency result in [1], in test [4], in test [5], in test [9], in [10] and in [13] was “inactive” throughout. Also, the Potency in test [16] was 30.9 µM (active); in test [17] it was 24.5 µM (active); in test [6], 61.1 µM (active); in [7], 48.6 µM (active); in [11] it was 9.69 µM (active); in test [12], 19.3 µM (active). Moreover, the Potency in [18] is 4.33 µM (active).

On to `c1ccc(-c2ccc(C(c3ccccc3)n3ccnc3)cc2)cc1` (stereo unspecified), for which the Potency result in test [1], in [2], in test [4], in test [5], in test [6] and in test [7] was “inactive” in each case. Further, the Potency result in test [19], in test [20], in [9], in [10], in [11] and in test [12] was “inactive” in each case. The Potency result in test [13] was “inactive”. Further, the Potency in [16] is 30.1 µM (active).

Regarding `CCNc1nc(NC(C)(C)C)nc(OC)n1`, the Potency entry in [1], in test [2], in test [17], in [3], in test [4] and in test [5] was “inactive” each time. Moreover, the Potency result in test [7], in [9], in test [10], in [11], in test [12] and in test [13] was “inactive” in each case. The Potency entry in test [15] is “inactive”. For the same compound, in [14], the compound was classed as inactive.

For the compound `CCn1c2ccccc2c2ccccc21`, the Potency entry in [1], in test [2], in [16], in test [3], in [4] and in [5] was “inactive” throughout. For the same compound, the Potency entry in test [7], in [19], in test [9], in [10], in test [11] and in [12] was “inactive” each time. In addition, the Potency result in test [13] and in test [18] was “inactive” throughout.

Take `O=C1c2ccccc2C(=O)c2c(Cl)cccc21`: the Potency entry in test [1], in [2], in test [3], in test [4], in test [5] and in test [6] was “inactive” in each case. Also, the Potency result in [7], in test [19], in [10], in [11], in test [12] and in [13] was “inactive” each time. In [18], the Potency entry is “inactive”.

`CN(C)CCOc1ccc(/C(=C(/CCCl)c2ccccc2)c2ccccc2)cc1`: the Potency is 40.9 µM (active) in [2]; 40.9 µM (active) in [16]; 40.9 µM (active) in test [17]; 36.4 µM (active) in [5]; 51 µM (active) in [11]; 36.1 µM (active) in [18]. The Potency result in [4], in test [9], in test [10] and in [13] was “inactive” throughout.

(Values after PubChem BioAssay (Tox21).)
